Where “and” joins values, the source holds several entries; their conditions need not be identical. Equal values may be shown once. Inconclusive results are not listed. Where a call stands in place of a potency, no number is given. Calls of active or inactive are those of the source. Calls follow the shape of the dose curve; as a rule, active = well fitted cell-killing curve with a large enough effect in the repeat runs; inconclusive = weak or mixed curves, or effect the other way; inactive = flat fitted curve, though single readings scatter.
Test: qHTS assay to identify small molecule agonists of the constitutive androstane receptor (CAR) signaling pathway - cell viability counter screen (AID 1224836); also: nearly all actives have a fitted effect of over 45% in size
Conditions: HepG2-CYP2B6-hCAR viability, CellTiter-Fluor, 23 h, PK11195 added to every well; series mostly up to 92.4 µM
From the text: U.S. Tox21 Program National Center for Advancing Translational Sciences [NCATS] NIH Chemical Genomics Center [NCGC] U.S. Environmental Protection Agency [EPA] National Institutes of Environmental Health Sciences [NIEHS] National Toxicology Program [NTP] U.S. Food and Drug Administration [FDA] Tox21 Assay Overview: The constitutive androstane receptor (CAR) is a nuclear receptor which regulates multiple drug metabolizing enzymes (DMEs) and transporters. Activating CAR will generally increase the transcription and subsequent translation of CYP2B6 and CYP3A4. These two DMEs represent about 50% of the drug metabolizing potential in the body. […] Recently, there have also been studies performed indicating CARs role in energy metabolism and cancer therapy. Therefore, inducing CARs activity could have a potential effect on diabetes and cancer. Identifying environmental toxins and compounds which modulate CAR, through the use of the Tox21 10K compound collection, will be an important step in determining the toxicity and potential therapeutic effects these factors will have on the human body. To differentiate true CAR agonists from cytotoxic substances, the assay is multiplexed with a cell viability assay.
Tox21 Assay Protocol Summary: A double-stable (hCAR and CYP2B6-2.2kb) transfected cell line, derived from human hepatoma (HepG2) cells, was utilized for the duration of the quantitative high-throughput screens. The HepG2-CYP2B6-hCAR cells were dispensed at 2500 cells/4 uL/well in 1536-well white solid bottom plates using a Multidrop Combi. After the assay plates were incubated at 37 C/5% CO2 for 4 hrs, 23 nL of compounds at 15 concentrations (from 5-48 columns) or positive control (from 1 to 4 columns) were transferred to the assay plates using a Pintool station. One uL of PK11195 (final concentration = 0.75 uM) was added, using a Flying Reagent Dispenser, inside each well. After a 23 hr incubation period at 37 C/5% CO2, 1 uL of CellTiter-Fluor reagent was added into each well of the assay plates using a Flying Reagent Dispenser. The fluorescence intensity in the plates was then measured using a ViewLux plate reader.
Potency is read from the fitted curve at half-maximal effect.

| Structure (SMILES) | Potency |
| --- | --- |
| Clc1nc(Cl)c(Cl)c(Cl)c1Cl | inactive |
| c1ccc2c(c1)c1cccc3ccc4cccc2c4c31 | inactive |
| O=C(c1ccccc1)c1ccccc1O | inactive |
| C#C[C@]1(O)CC[C@H]2[C@@H]3CCC4=Cc5oncc5C[C@]4(C)[C@H]3CC[C@@]21C | inactive |
| Nc1ncn([C@@H]2O[C@H](CO)[C@@H](O)[C@H]2O)c(=O)n1 | 5.96 µM (active) |
| CC(=O)Oc1ccccc1C(=O)Nc1ncc([N+](=O)[O-])s1 | 19.7 µM (active) and 21.1 µM (active) |
| CC(C)OC(=O)C(C)(C)Oc1ccc(C(=O)c2ccc(Cl)cc2)cc1 | inactive |
| COC(=O)C1=C(C)NC(C)=C(C(=O)OCCN(C)Cc2ccccc2)C1c1cccc([N+](=O)[O-])c1 (stereo not given) | 48.3 µM (active) |
| O=C=Nc1ccc(Cc2ccc(N=C=O)cc2)cc1 | inactive |
| CN1C(C(=O)Nc2ccccn2)=C(O)c2ccccc2S1(=O)=O | inactive |
| CCCCOCCOCCO | inactive |
| S=C(NC1CCCCC1)NC1CCCCC1 | inactive |
| O=Cc1ccccc1O | inactive |
| Oc1ccc(O)cc1 | inactive |
| c1cc(-c2ccncc2)ccn1 | inactive |
| O=C(COc1ccc(Cl)cc1)N1CCN(Cc2ccc3c(c2)OCO3)CC1 | inactive |
| Cc1[nH]c(=O)c(C#N)cc1-c1ccncc1 | inactive |
| O=C(c1ccccc1)c1ccc(O)cc1O | inactive |
| CC(C)OC=O | inactive |
| CCCCCCCCCCCO | inactive |

| Structure (SMILES) | Potency |
| --- | --- |
| O=[N+]([O-])c1ccc2c(c1)Cc1ccccc1-2 | inactive |
| Cc1cccc(N(C)C(=S)Oc2ccc3ccccc3c2)c1 | inactive |
| COc1ccc(C(=O)CC(=O)c2ccc(C(C)(C)C)cc2)cc1 | inactive |
| COc1cccc2c1C(=O)c1c(O)c3c(c(O)c1C2=O)C[C@@](O)(C(=O)CO)C[C@@H]3O[C@H]1C[C@H](N)[C@H](O)[C@H](C)O1 | 6.85 µM (active) and 6.68 µM (active) |
| Cn1cnc([N+](=O)[O-])c1Sc1ncnc2nc[nH]c12 | 6.82 µM (active) |
| O=P(O)(O)O | inactive |
| c1ccncc1 | inactive |
| c1cc(N(CC2CO2)CC2CO2)ccc1OCC1CO1 (stereo not given) | 61.1 µM (active) |
| CCC(C)OC(=O)c1ccc(O)cc1 (stereo not given) | inactive |
| Cc1ccc(C(=O)c2cc(O)c(O)c([N+](=O)[O-])c2)cc1 | 43.3 µM (active) |
| CCCCC(CC)COCC1CO1 (stereo not given) | inactive |
| Brc1cc(Oc2cc(Br)c(Br)c(Br)c2Br)c(Br)c(Br)c1Br | inactive |
| Cc1c(OCC(F)(F)F)ccnc1CS(=O)c1nc2ccccc2[nH]1 (stereo not given) | inactive |
| COc1ccccc1/C=C/C=O | inactive |
| CCOC(=O)C(C#N)=C(c1ccccc1)c1ccccc1 | inactive |
| CC(=O)CC/C=C(\C)CCC=C(C)C | inactive |
| Cc1cccc(C(=O)O)c1 | inactive |
| O=c1oc(=O)c2cc3c(=O)oc(=O)c3cc12 | inactive |
| O=C(O)c1ccccc1Nc1cccc(C(F)(F)F)c1 | inactive |
| COC(C)COC(C)COC(C)CO (stereo not given) | inactive |

Reference: PubChem BioAssay (Tox21)
